# From PubChem BioAssay (NCI)
# Values joined by “and” are separate entries in the source; they are usually repeats but may differ in a detail not shown here. Equal entries are not always repeated. About 83,000 compounds went through this panel and 20% of them were active in at least one assay; those are over-represented in the sample as a whole.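 Treatment: one concentration, 48 hours, 96-well format. Scoring: percent growth, with anything below 10 considered active.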 Unmarked numbers belong to inactive results. Active and inactive are the calls of the source.
# Key:
# Assay in all cases: NCI-60 one-dose screen, 48 h (100 = growth as untreated, 0 = no growth, -100 = all killed)
# Settings in all cases: 10 µM unless noted
# [1] = test system: UACC-62 melanoma
# [2] = test system: TK-10 renal
# [3] = test system: HCT-15 colon
# [4] = test system: HT29 colon
# [5] = test system: SNB-75 CNS
# [6] = test system: U251 CNS
# [7] = test system: PC-3 prostate
# [8] = test system: SK-MEL-5 melanoma
# [9] = test system: LOX IMVI melanoma
# [10] = test system: SK-MEL-28 melanoma
# [11] = test system: SK-MEL-2 melanoma
# [12] = test system: EKVX NSCLC
# [13] = test system: SN12C renal
# [14] = test system: ACHN renal
# [15] = test system: CAKI-1 renal
# [16] = test system: A498 renal
# [17] = test system: HL-60(TB) leukemia
# [18] = test system: CCRF-CEM leukemia
# [19] = test system: SNB-19 CNS
# [20] = test system: UO-31 renal
SMILES,growth [1],growth [2],growth [3],growth [4],growth [5],growth [6],growth [7] [%],growth [8],growth [9],growth [10],growth [11],growth [12] [%],growth [13],growth [14],growth [15],growth [16],growth [17],growth [18],growth [19] [%],growth [20]
CCOC(=O)C1C(c2ccco2)C2(C#N)C(=N)OC1(C)C2(C#N)C#N (stereo not drawn),62% [100 µM] and 20.8% [100 µM],83.8% [100 µM] and 19.2% [100 µM],–,–,–,–,–,–,–,–,–,–,–,–,–,–,–,–,–,–
O=S1(=O)OCCO1,87.4%,–,99%,107%,90.5%,105%,99.9,101%,92.3%,100%,113%,100,93.3%,99.2%,89.5%,99%,98.6%,94.6%,–,–
NNC(=S)N/N=C(\C(=O)Nc1cccc(O)c1)C1C(=O)NC(=S)NC1=O,90.4% [100 µM] and 91% [100 µM],132% [100 µM] and 93% [100 µM],–,–,–,–,–,–,–,–,–,–,–,–,–,–,–,–,–,–
Cc1ccc(C(=O)O[C@H](C(=O)O)[C@H](OC(=O)c2ccc(C)cc2)C(=O)O)cc1,104%,105%,101%,98%,103%,97.8%,101,105%,97%,109%,–,–,102%,106%,102%,120%,95.4%,105%,–,–
CN1CCC2(CC1)C(C#N)C(=O)NC(=O)C2C#N (stereo not drawn),101%,125%,98.4%,118%,76.4%,–,101,102%,100%,95.1%,113%,–,105%,110%,92%,95.8%,107%,104%,99,91.9%
CC1=C(C)C(=O)O[C@@H]([C@](C)(O)[C@]2(O)CC[C@@]3(O)[C@@H]4C[C@H]5O[C@]56CC=CC(=O)[C@]6(C)[C@H]4CC[C@]23C)C1,-5.31% (active),-48% (active),-1.03% (active),1.74% (active),-11.3% (active),–,11.2,-15.6% (active),-54.7% (active),1.96% (active),-24.6% (active),–,3.65% (active),-72.4% (active),-49% (active),-59.9% (active),-36.9% (active),-8.66% (active),30.8,-24.3% (active)
N#CC(C#N)=Cc1cccc(F)c1,98.2%,104%,105%,104%,–,103%,100,101%,98.9%,111%,112%,102,101%,106%,99.6%,102%,97.2%,101%,100,95.9%
Cn1cc(C(=O)C[n+]2ccccc2)c2ccccc21,105%,115%,110%,105%,–,97%,90.4,97.9%,93.2%,114%,104%,65.4,101%,109%,99.5%,84.8%,98.8%,96.6%,105,98%
C[C@H](O)CCC(=O)c1ccoc1,96%,103%,110%,106%,–,102%,95.7,–,95.5%,115%,110%,104,96.9%,114%,101%,103%,99.4%,98.1%,100,98.9%
CC1=CC(=O)CCC12CCOC2=O (stereo not drawn),87%,92%,98.7%,101%,91.3%,99.1%,111,103%,95.6%,95.9%,125%,91.4,95.2%,101%,91.3%,91.7%,86.5%,82.4%,–,–
CCOC(=O)C1=C(C)/C(=C\c2[nH]c(C)c(C(=O)OCC)c2C)N=C1C,–,–,–,–,–,–,–,–,–,–,–,–,–,–,–,–,41.6%,–,–,–
O=C1C(=C(O)c2ccccc2)C(=O)c2ccccc21,–,–,–,–,–,–,–,–,–,–,–,–,–,–,–,–,97.6%,–,–,–
COc1c(O)cc2c(c1OC)-c1ccc(SC)c(=O)cc1C(NC(C)=O)CC2 (stereo not drawn),18.6%,48.7%,-40.6% (active),-18.9% (active),-13.2% (active),5.68% (active),–,-28.2% (active),15.4%,–,59.8%,41.9,48.7%,3.04% (active),19.3%,7.2% (active),-32.6% (active),–,18.5,16.2%
CC(=O)c1cccc(S(=O)(=O)F)c1,103%,115%,96.3%,104%,117%,100%,79,110%,90.1%,120%,91.9%,98.8,–,99%,95.9%,95.8%,–,97.9%,–,83%
